The values below come from ChEMBL document CHEMBL1157539, “Thousands of chemical starting points for antimalarial lead identification” (Nature, 2010).

Common to all, as to format: functional
In experiment [1] the test system is Plasmodium falciparum. In words: GSK_TCMDC: Inhibition of Plasmodium falciparum 3D7 in whole red blood cells, using parasite LDH activity as an index of growth. Test compounds present at 2uM.
For experiment [2], the system named is Plasmodium falciparum. The experiment in a line: GSK_TCMDC: Inhibition of Plasmodium falciparum Dd2 in whole red blood cells, using parasite LDH activity as an index of growth. Test compounds present at 2uM.
For a further experiment, the system named is HepG2. The experiment in a line: GSK_TCMDC: Percent inhibition of human HepG2 cell line. Test compounds present at 10uM.

By Inhibition is commonly meant the share of the control response that was lost under treatment. Lower therefore signals little suppression. Consider `Cc1cccc2nc(-c3cccc(-c4cccc(CNCCCN5CCCC5=O)c4)c3)[nH]c12.O=C(O)C(F)(F)F`, for which the Inhibition with Plasmodium falciparum [1] worked out at 100%; in the experiment with Plasmodium falciparum [2] it was 76%; in the experiment with HepG2, 9%.
Turning to `CS(=O)(=O)NCCCNCc1ccc(-c2cccc(-c3nc4cc(C(F)(F)F)ccc4[nH]3)c2)cc1.O=C(O)C(F)(F)F`, the figures for the Inhibition with Plasmodium falciparum [1], in the experiment with Plasmodium falciparum [2] and in the experiment with HepG2 were 100%, 83% and 17%, respectively.
As for `CCN1CCC(N(Cc2ccc(-c3ccc(Cl)cc3)cc2)C(=O)Cn2c(CCc3cccc(F)c3F)cc(=O)c3ccccc32)CC1.O=C(O)C(O)C(O)C(=O)O`, the Inhibition with Plasmodium falciparum [1] came out at 99%; in the experiment on Plasmodium falciparum [2] it was 95%; with HepG2, 100%.
Turning to `CCCc1ccc(S(=O)(=O)NC2CCN(c3ccnc(Nc4ccc(OC)cc4)n3)C2)cc1` (stereo not given), the results for the Inhibition in the experiment with Plasmodium falciparum [1], with Plasmodium falciparum [2] and in the experiment with HepG2 were 89%, 45% and 42%, respectively.
In the case of `COCc1nc(-c2ccccc2)nc(N2CCN(C(=O)NC(C)C)CC2)c1Cc1ccccc1F`, the Inhibition in the experiment with Plasmodium falciparum [1] is 96%; with Plasmodium falciparum [2], 94%; with HepG2, 35%.
As for `O=C(O)C(F)(F)F.Oc1ccc(CCNc2nc(NCc3ccccc3-c3ccc(F)cc3)nc(N3CCNCC3)n2)cc1`, the Inhibition came out at 92% in the experiment on Plasmodium falciparum [1], 24% in the experiment with Plasmodium falciparum [2] and 15% in the experiment with HepG2.
On to `Clc1cccc(Nc2ccc3c(N4CCCCC4)ncnc3n2)c1`, for which the Inhibition in the experiment with Plasmodium falciparum [1] was found to be 97%; in the experiment with Plasmodium falciparum [2], 93%; in the experiment on HepG2, 54%.
On to `CC(C)CNCc1cccc(-c2ccc(CN(C(=O)NCCc3ccccc3)C3CCN(Cc4ccccc4)CC3)cc2)c1.O=C(O)C(F)(F)F`, for which the Inhibition in the experiment on Plasmodium falciparum [1] was found to be 98%; in the experiment on Plasmodium falciparum [2] it was 47%; with HepG2 it was 99%.
In the case of `Cl.N#Cc1ccc2c(c1)CCN(CCC1CCC(NC(=O)c3cc4ccc(Cl)cc4[nH]3)CC1)C2` (stereo not given), the Inhibition in the experiment with Plasmodium falciparum [1] is given as 100%; with Plasmodium falciparum [2] it was 0%; in the experiment with HepG2 it was 5%.
`O=C(Nc1cccc(Oc2ccccc2)c1)N[C@H]1CCN(Cc2ccc(OCCCN3CCCCC3)cc2)C1`: the Inhibition stood at 100% in the experiment with Plasmodium falciparum [1], 70% in the experiment with Plasmodium falciparum [2] and 94% in the experiment on HepG2.
In the case of `COc1cc(OC)c2c(c1Cl)O[C@]1(C2=O)C(=O)C(Cc2ccccc2)(Cc2ccccc2)C(=O)C[C@H]1C`, the Inhibition in the experiment on Plasmodium falciparum [1] is 90%; in the experiment with Plasmodium falciparum [2] it was 45%; in the experiment with HepG2 it was 0%.
For the molecule `Cc1c(CN2CCCCC2)cccc1OCCCNc1nc(NCCc2ccc(O)cc2)nc(N2CCNCC2)n1.O=C(O)C(F)(F)F`, the Inhibition in the experiment with Plasmodium falciparum [1] came to 100%; with Plasmodium falciparum [2], 23%; in the experiment on HepG2 it was 26%.
For the molecule `COc1ccc(Nc2nccc(N3CCC(NC(=O)c4cc5ccccc5s4)C3)n2)cc1` (stereo not given), the Inhibition with Plasmodium falciparum [1] came to 99%; with Plasmodium falciparum [2], 86%; with HepG2, 1%.
Taken in the same sequence, the figures for `CNC(=O)NC1CCN(Cc2c(-c3cccs3)nc3ccccc3c2C(=O)N[C@@H](C)C2CCCCC2)CC1` were 99%, 97% and 5%.
In the case of `COc1ccc(Br)cc1/C=C/C(=O)Nc1cccc(C2CCN(C)CC2)c1.O=CO`, the Inhibition in the experiment on Plasmodium falciparum [1] was 95%; in the experiment on Plasmodium falciparum [2] it was 37%; in the experiment on HepG2, 44%.
`COc1ccc2nc(N3CCNCC3)nc(NCCCc3ccccc3)c2c1.Cl`: the Inhibition in the experiment with Plasmodium falciparum [1] is reported as 100%; in the experiment with Plasmodium falciparum [2], 43%; in the experiment on HepG2 it was 31%.
In the case of `COc1ccc(CNc2ccnc(-n3cnc4cc(C)c(C)cc43)n2)cc1Cl.O=C(O)C(F)(F)F`, the Inhibition was found to be 100% with Plasmodium falciparum [1], 100% with Plasmodium falciparum [2] and 6% with HepG2.
On to `Cc1ccc(S(=O)(=O)c2nc(S(=O)(=O)c3ccccc3)sc2NCC2CCCO2)cc1` (stereo not given), for which the Inhibition with Plasmodium falciparum [1] was found to be 88%; in the experiment on Plasmodium falciparum [2] it was 17%; with HepG2, 4%.
As for `COc1ccc2nc(-c3ccccc3)cc(N/N=C/c3ccc([N+](=O)[O-])o3)c2c1`, the Inhibition was 100% in the experiment with Plasmodium falciparum [1], 99% in the experiment with Plasmodium falciparum [2] and 90% in the experiment with HepG2.
In the same order, the values of `CC1CCc2c(C(=O)Nc3c(F)cc(F)cc3Br)csc2C1` (stereo not given) are 96%, 59% and 0%.
As to `COc1cccc(NC(=O)c2ccc(NCCCN3CCC(C)CC3)c([N+](=O)[O-])c2)c1`, the Inhibition in the experiment with Plasmodium falciparum [1] amounted to 100%; in the experiment with Plasmodium falciparum [2], 46%; in the experiment on HepG2, 9%.
For `O=C(Nc1ccc(C(F)(F)F)cc1)N[C@H]1CCN(CCCCCNC(=O)C2CC2c2ccc(Cl)c(Cl)c2)C1` (stereo not given in full), the Inhibition in the experiment on Plasmodium falciparum [1] came to 96%; with Plasmodium falciparum [2], 0%; with HepG2, 41%.
Taken in the same sequence, the figures for `COC(=O)c1cccc(CNCc2ccc(-c3ccc(-c4nc5cc(F)ccc5[nH]4)cc3)cc2)c1.O=C(O)C(F)(F)F` were 100%, 95% and 8%.
`O=C(CSc1nn(-c2ccccc2)c(=S)s1)c1c[nH]c2ccccc12`: the results for the Inhibition in the experiment on Plasmodium falciparum [1], in the experiment on Plasmodium falciparum [2] and with HepG2 were 93%, 68% and 0%, respectively.
In the case of `O=C(NC1CCCCN(Cc2ccc3c(c2)OCCO3)C1)c1cc(-c2ccccc2F)cs1.O=C(O)C(F)(F)F` (stereo not given), the Inhibition is given as 92% with Plasmodium falciparum [1], 19% with Plasmodium falciparum [2] and 8% in the experiment on HepG2.
On to `CCOC(=O)c1c(CCc2ccc(C(F)(F)F)cc2)nc2c(c1-c1ccc(C(=O)N[C@@H](C)c3ccncc3)cc1)C(=O)N1CCC[C@@H]21`, for which the Inhibition with Plasmodium falciparum [1] was determined as 85%; in the experiment on Plasmodium falciparum [2], 68%; with HepG2, 0%.
With `Cc1ccc2nc(C)n(C3CCN(C(=O)Cc4ccc(F)c(F)c4)CC3)c2c1`, the Inhibition in the experiment with Plasmodium falciparum [1] is 100%; with Plasmodium falciparum [2], 100%; with HepG2, 4%.
In the case of `N#Cc1ccc(-c2ccc(C(=O)NCCCCN3CCC(c4cc(Br)c5c(c4OCC(N)=O)CCCC5)CC3)cc2)cc1`, the Inhibition is on record as 100% in the experiment on Plasmodium falciparum [1], 89% in the experiment with Plasmodium falciparum [2] and 23% with HepG2.
For the molecule `Cc1cc(=NN=Cc2cccc(F)c2)c2cccc(C)c2[nH]1`, the values for the Inhibition in the experiment with Plasmodium falciparum [1], with Plasmodium falciparum [2] and with HepG2 were 100%, 53% and 14%, respectively.
For `O=C(/C=C/c1ccc(Cl)c(Cl)c1)NCCCCCN1CCC(NC(=O)Nc2cc(F)ccc2F)CC1`, the results for the Inhibition in the experiment on Plasmodium falciparum [1], in the experiment on Plasmodium falciparum [2] and with HepG2 were 98%, 22% and 78%, respectively.
